{"source": "PubChem BioAssay AID588591", "about": "(National Center for Advancing Translational Sciences (NCATS), 2011)", "note": "In all, about 390,000 compounds went through this assay and about 4,700 (1.2%) were called active. Where a call stands in place of a potency, no number is given. Another 4% or so got no clear call; they are omitted. Calls come from the whole dose curve; as a rule, active = well fitted inhibition curve with a large enough effect; inconclusive = small, poorly fitted or top-dose-only effect, or another doubt; inactive = no such curve, though single readings can be large or run the other way. The sample as a whole holds a higher share of actives than the screen did. Potency is the fitted concentration of half-maximal effect.", "data": [{"target": "DNA polymerase eta (Homo sapiens) (UniProt Q9Y253)", "sequence (Q9Y253 whole entry, looked up)": "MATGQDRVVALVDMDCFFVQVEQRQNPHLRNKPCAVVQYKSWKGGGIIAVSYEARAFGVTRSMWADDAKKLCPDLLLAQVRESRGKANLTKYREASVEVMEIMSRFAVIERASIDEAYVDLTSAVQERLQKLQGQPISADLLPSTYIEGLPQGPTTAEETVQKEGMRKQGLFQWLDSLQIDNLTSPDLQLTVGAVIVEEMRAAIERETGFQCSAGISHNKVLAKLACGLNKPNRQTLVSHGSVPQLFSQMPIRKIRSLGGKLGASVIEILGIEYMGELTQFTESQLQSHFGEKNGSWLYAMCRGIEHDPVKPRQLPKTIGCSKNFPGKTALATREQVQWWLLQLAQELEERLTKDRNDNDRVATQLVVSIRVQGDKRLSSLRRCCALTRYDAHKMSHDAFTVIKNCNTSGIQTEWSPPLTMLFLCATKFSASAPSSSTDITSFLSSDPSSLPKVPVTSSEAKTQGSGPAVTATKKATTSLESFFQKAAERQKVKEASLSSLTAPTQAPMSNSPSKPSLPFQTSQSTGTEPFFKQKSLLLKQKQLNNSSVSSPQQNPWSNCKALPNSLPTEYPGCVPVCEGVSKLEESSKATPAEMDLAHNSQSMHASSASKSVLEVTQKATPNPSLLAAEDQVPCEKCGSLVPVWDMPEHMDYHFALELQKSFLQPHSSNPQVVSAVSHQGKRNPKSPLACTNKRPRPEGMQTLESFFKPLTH", "assay": "qHTS for Inhibitors of Polymerase Eta", "details": "recombinant Pol eta, fluorescent DNA replication assay; series mostly up to 114 µM", "outline": "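Pol eta (10 nM) was preincubated with compounds for 15 min at room temperature, after which fluorescent replication substrate (50 nM final) was added to start the reaction. Fluorescence was read kinetically at 0 and 10 min.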", "values": [{"smiles": "Cc1ccc(NC(=O)c2cc(-c3ccc(C)o3)nc3ccccc23)nc1", "Potency": "22.4 µM (active)"}, {"smiles": "CC1=C(C(=O)OCc2ccc(C)cc2)C(c2c(Cl)cccc2Cl)CC(=O)N1", "note": "(stereo unspecified)", "Potency": "inactive"}, {"smiles": "O=C(O)C1=C(C(=O)O)C2CCC1C2", "Potency": "17.8 µM (active)"}, {"smiles": "O=c1cc2nc(-c3ccccc3)nc(SCCOc3ccc(Cl)cc3)n2[nH]1", "Potency": "inactive"}, {"smiles": "CC(C)(C)OC(=O)N1CCC(c2c(C(=O)N3CCc4ccccc4C3)cnn2-c2ccc(F)cc2)CC1", "Potency": "inactive"}, {"smiles": "Cc1noc(NS(=O)(=O)c2ccc(NC(=O)c3oc4ccc(F)cc4c3C)cc2)c1C", "Potency": "inactive"}, {"smiles": "Cc1ccc(Cn2c(C)nc3c(c2=O)c2nc4ccccc4nc2n3Cc2ccco2)cc1", "Potency": "22.4 µM (active)"}, {"smiles": "O=C(c1ccc(Cl)cc1)n1nc(-c2cccnc2)nc1NCc1ccc(F)cc1", "Potency": "inactive"}, {"smiles": "COc1ccc(NC(=O)Cn2c(=O)n(CCC(C)C)c(=O)c3cccnc32)cc1Cl", "Potency": "inactive"}, {"smiles": "Cc1ccccc1S(=O)(=O)N1[C@@H](c2cccc(Cl)c2)C(C(=O)O)=CC[C@H]1c1ccc(Cl)cc1", "Potency": "89.1 µM (active)"}, {"smiles": "CC(C)C[C@H](NC(=O)[C@H](O)[C@H](N)Cc1ccccc1)C(=O)O", "Potency": "inactive"}, {"smiles": "Cn1nc(-c2ccccc2)c(-c2ccccc2)c(C(=O)Nc2ccc(S(N)(=O)=O)cc2)c1=O", "Potency": "inactive"}, {"smiles": "COc1cccc(-n2c(=O)c3c(C)c(C(=O)N(C)C)sc3n(Cc3cccc(C)c3)c2=O)c1", "Potency": "inactive"}, {"smiles": "O=C(CCc1ccccc1)NCCc1cccs1", "Potency": "inactive"}, {"smiles": "COC(=O)c1ccc(NC(=O)c2cnn(-c3ccc(Cl)cc3)c2C2CCN(C(=O)OC(C)(C)C)CC2)cc1", "Potency": "inactive"}, {"smiles": "COC(=O)c1ccc(NC(=O)c2cccc3c2C(=O)N(C2CCCCC2)C3)cc1", "Potency": "inactive"}, {"smiles": "COc1ccc(NC(=O)CCN2CCN(CCO)CC2)cc1", "Potency": "inactive"}, {"smiles": "O=C(O)c1c(CNCc2cccc(F)c2)c2ccccc2n1Cc1ccccc1", "Potency": "inactive"}, {"smiles": "CCOC(=O)c1ccc(N2C(=O)c3n[nH]c(-c4ccco4)c3C2c2ccc(O)cc2)cc1", "note": "(stereo unspecified)", "Potency": "inactive"}, {"smiles": "NS(=O)(=O)c1ccc2nc(NC(=O)COc3ccccc3)sc2c1", "Potency": "inactive"}, {"smiles": "O=C(CCc1nc(CN2CCN(S(=O)(=O)c3ccc(F)cc3)CC2)no1)N1CCCCC1", "Potency": "inactive"}, {"smiles": "O=S(=O)(NCCc1nnc2ccc(SCc3ccc(Cl)cc3Cl)nn12)c1ccccc1", "Potency": "inactive"}, {"smiles": "Cc1c2cnn(-c3ccccc3)c(=O)c2c(C)n1C(C)C(=O)Nc1ccc(Br)cc1F", "note": "(stereo unspecified)", "Potency": "inactive"}, {"smiles": "CC(=O)Nc1c(C)nn(-c2ccccc2)c1N1CCC(C(=O)Nc2cc(Cl)ccc2C)CC1", "Potency": "inactive"}, {"smiles": "CN(C)C(CNC(=O)c1ccc(OCc2cn3ccccc3n2)cc1)c1ccco1", "note": "(stereo unspecified)", "Potency": "39.8 µM (active)"}, {"smiles": "CCOc1ccccc1NC(=O)Cn1c(=O)n(Cc2ccccc2)c(=O)c2c(C)c(C(=O)N(C)C)sc21", "Potency": "inactive"}, {"smiles": "CCOC(=O)C1=C(c2ccc(OC)cc2)C(=O)c2ccccc2C1=O", "Potency": "89.1 µM (active)"}, {"smiles": "Cc1nnc(SCC(=O)Nc2ccc(S(=O)(=O)Nc3ccc(Cl)nn3)cc2)s1", "Potency": "20 µM (active)"}, {"smiles": "C1=C(N2CCOCC2)/C(=C/c2nc3ccccc3[nH]2)CC1", "Potency": "20 µM (active)"}, {"smiles": "CCc1cc2c(-c3ccccc3)cc(=O)oc2c2c1OCN(Cc1ccc(C)cc1)C2", "Potency": "inactive"}, {"smiles": "N#Cc1c(-c2ccccc2)nc(SCc2cccc(C(F)(F)F)c2)[nH]c1=O", "Potency": "89.1 µM (active)"}, {"smiles": "CCOC(=O)Cc1csc(NC(=O)CN(C)S(=O)(=O)c2ccc3c(c2)CCC(=O)N3)n1", "Potency": "inactive"}, {"smiles": "Cc1cccc(-c2nc(SCc3ccc(Br)cc3)n3[nH]c(=O)cc3n2)c1", "Potency": "inactive"}, {"smiles": "O=C(NCCc1ccccc1)c1cnc2sc(N3CCCC3)nn2c1=O", "Potency": "inactive"}, {"smiles": "Cc1ccc(N=C2NC(=O)/C(=C/C=C/c3ccco3)S2)cc1C", "Potency": "8.91 µM (active)"}, {"smiles": "O=C(COC(=O)c1cc(S(=O)(=O)N2CCOCC2)ccc1Cl)NCCc1ccccc1", "Potency": "inactive"}, {"smiles": "COc1ccc(C(=O)CSc2c(C(C)C)cnc3c2c(=O)n(C)c(=O)n3C)cc1", "Potency": "inactive"}, {"smiles": "CCCCN(CC)CCCNC(=O)Cn1ncc2c([nH]c3ccc(C)cc32)c1=O", "Potency": "inactive"}, {"smiles": "C=CCn1c(=O)c(C(=O)NCc2ccc3c(c2)OCO3)c(O)c2ccccc21", "Potency": "inactive"}, {"smiles": "Cc1ccc(NC(=O)c2oc3ccccc3c2C)c([N+](=O)[O-])c1", "Potency": "inactive"}, {"smiles": "CCOc1ccccc1C1NC(=O)NC(C)=C1C(=O)OCc1ccco1", "note": "(stereo unspecified)", "Potency": "inactive"}, {"smiles": "CCc1nc2cccnc2n1-c1ccc(CC(=O)Nc2c(C)cccc2C)cc1", "Potency": "inactive"}, {"smiles": "O=C(c1ccc(O)cc1)c1ccc(C(=O)O)c(C(=O)O)c1", "Potency": "39.8 µM (active)"}, {"smiles": "Cc1nc2nc(SCC(=O)N(Cc3ccccc3)C(C)C)nn2c(C)c1Cc1ccccc1Cl", "Potency": "inactive"}, {"smiles": "O=C(Nc1ccc(F)cc1)c1cccnc1N1CCOCC1", "Potency": "inactive"}, {"smiles": "CCOc1cc(C2C(C(=O)OC)=C(C)NC3=C2C(=O)c2ccccc23)ccc1O", "note": "(stereo unspecified)", "Potency": "inactive"}, {"smiles": "Cc1cc(Cl)ccc1OCC(=O)N(Cc1ccc(N(C)C)cc1)C1CCS(=O)(=O)C1", "note": "(stereo unspecified)", "Potency": "inactive"}, {"smiles": "CCCN(C(=O)Cn1ncc2c([nH]c3ccc(C)cc32)c1=O)c1ccccc1C", "Potency": "inactive"}, {"smiles": "CC(=O)c1ccc(NS(=O)(=O)c2ccc(-c3cc(C)no3)s2)cc1", "Potency": "inactive"}, {"smiles": "COc1ccc(CCNC(=O)c2c3c(nc4ccccc24)C(=O)N(C2CCCCC2)C3)cc1OC", "Potency": "inactive"}, {"smiles": "CCOc1ccccc1C(=O)Nc1ccc(S(=O)(=O)N2CCCCC2c2cccnc2)cc1", "note": "(stereo unspecified)", "Potency": "inactive"}]}]}
